Source: PubChem BioAssay AID1159580 (chemical genetic matrix, 2015)
Values joined by “and” are separate entries in the source; they are usually repeats but may differ in a detail not shown here. Identical values can stand only once. In all, about 5,500 compounds went through this assay and about 2,000 (36%) were called active. Not shown: some 18% with an inconclusive outcome. Rule as the data show it: active = normalized growth mostly below about 0.91 (no sharp cut-off); inconclusive = no clear call, values can overlap the other calls; inactive = mostly above about 0.92. The list shows a part of the results.

Assay: chemical genetic growth profiling, strain panel (AID 1159580);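 also: tested at 20 µM; growth read once vehicle control cultures reached saturation at 30 °C; 1 = growth at the plate median or of vehicle wells; lower values mean less growth of the strain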
Conditions: S. cerevisiae deletion strains, growth OD

Measured: normalized growth

O=C1C=CC2=C3c4cc(O)c(O)cc4CC3(O)COC2=C1O (centres undefined)
active: locus YAL013W, strain DEP1, hits give low values 0.873 | locus YDR069C, strain doa4, hits give low values 0.896 | locus YDR162C, strain NBP2, hits give low values 0.789 | locus YGR229C, strain SMI1, hits give low values 0.557 | locus YHR027C, strain rpn1, hits give low values 0.908 | locus YJL187C, strain SWE1 (second series), hits give low values 0.826
inactive: locus YAL021C, strain ccr4, hits give low values 0.933 | locus YAL026C, strain drs2, hits give low values 0.945 | locus YAL030W, strain snc1, hits give low values 1.02 | locus YBL061C, strain skt5, hits give low values 0.993 | locus YBR009C, strain hhf1, hits give low values 0.999 | locus YBR021W, strain FUR4, hits give low values 1.04 | locus YBR023C, strain chs3, hits give low values 0.949 | locus YBR171W, strain sec66, hits give low values 1.06 | locus YBR229C, strain ROT2, hits give low values 0.996 | locus YBR231C, strain swc5, hits give low values 0.929 | locus YBR279W, strain paf1, hits give low values 0.964 | locus YCL011C, strain gbp2, hits give low values 1.02 | locus YCL016C, strain dcc1, hits give low values 1.01 | locus YCL029C, strain bik1, hits give low values 1.04 | locus YCL061C, strain MRC1, hits give low values 1.01 | locus YCL069W, strain vba3, hits give low values 1.03 | locus YCR088W, strain abp1, hits give low values 1.05 | locus YDL005C, strain med2, hits give low values 1.06 | locus YDL035C, strain GPR1, hits give low values 0.904 | locus YDL040C, strain nat1, hits give low values 1.04 | locus YDL074C, strain BRE1, hits give low values 0.898 | locus YDL101C, strain DUN1, hits give low values 0.946 | locus YDL134C, strain PPH21, hits give low values 0.942 | locus YDL185W, strain tfp1, hits give low values 0.997 | locus YDL192W, strain arf1, hits give low values 0.998 | locus YDR001C, strain nth1, hits give low values 1.04 | locus YDR101C, strain arx1, hits give low values 1.06 | locus YDR137W, strain rgp1, hits give low values 0.972 | locus YDR159W, strain sac3, hits give low values 1.13 | locus YDR195W, strain ref2 1.11 | locus YDR297W, strain sur2, hits give low values 1.01 | locus YDR318W, strain mcm21, hits give low values 1.01 | locus YDR334W, strain swr1, hits give low values 0.992 | locus YDR335W, strain msn5, hits give low values 1.01 | locus YDR388W, hits give low values 1.03 | locus YDR392W, strain spt3, hits give low values 1.03 | locus YDR502C, strain sam2, hits give low values 1.01 | locus YEL003W, strain gim4, hits give low values 1.01 | locus YEL037C, strain rad23, hits give low values 1.01 | locus YEL061C, strain CIN8 (second series), hits give low values 1.04 | locus YEL061C, strain CIN8, hits give low values 0.964 | locus YER015W, strain faa2, hits give low values 0.99 | locus YER016W, strain bim1, hits give low values 1.04 | locus YER110C, hits give low values 1.05 | locus YER111C, strain swi4, hits give low values 1.01 | locus YER155C, strain BEM2 (second series), hits give low values 1.03 | locus YER155C, strain BEM2, hits give low values 1.05 | locus YER167W, strain BCK2, hits give low values 1.06 | locus YFR010W, strain ubp6, hits give low values 0.985 | locus YGL078C, strain dbp3, hits give low values 1.02 | locus YGL086W, strain mad1, hits give low values 1.02 | locus YGL167C, strain pmr1, hits give low values 1.03 | locus YGL173C, strain kem1, hits give low values 0.947 | locus YGL227W, strain vid30, hits give low values 1.06 | locus YGL240W, strain doc1, hits give low values 1.11 | locus YGL248W, strain PDE1, hits give low values 0.934 | locus YGL253W, strain hxk2, hits give low values 0.959 | locus YGR078C, strain PAC10, hits give low values 0.957 | locus YGR135W, strain pre9, hits give low values 0.985 | locus YGR252W, strain gcn5, hits give low values 0.966 | locus YHR013C, strain ard1, hits give low values 0.901 | locus YHR030C, strain SLT2, hits give low values 0.999 and 0.987 | locus YHR079C, strain IRE1 (second series), hits give low values 1.03 | locus YHR079C, strain IRE1, hits give low values 1.01 | locus YHR094C, strain hxt1, hits give low values 1.05 | locus YHR129C, strain ARP1, hits give low values 0.967 | locus YHR142W, strain chs7, hits give low values 0.943 | locus YHR200W, strain rpn10, hits give low values 1.03 | locus YIL066C, strain RNR3, hits give low values 0.881 | locus YIL073C, strain SPO22, hits give low values 0.812 | locus YIL125W, strain kgd1, hits give low values 1.01 | locus YIR030C, strain dcg1, hits give low values 1.03 | locus YJL092W, strain hpr5, hits give low values 1.04 | locus YJL095W, strain BCK1 (second series), hits give low values 1.01 | locus YJL095W, strain BCK1, hits give low values 0.926 and 1.02 | locus YJL115W, strain asf1, hits give low values 1.05 | locus YJL129C, strain trk1, hits give low values 1.09 | locus YJL134W, strain LCB3, hits give low values 0.999 | locus YJL154C, strain vps35, hits give low values 1.03 | locus YJL164C, strain tpk1, hits give low values 0.968 | locus YJL166W, strain qcr8, hits give low values 0.995 | locus YJL168C, strain set2, hits give low values 1.01 | locus YJL187C, strain SWE1, hits give low values 0.986
